From PubChem BioAssay (NCI) come the findings set out here.

Compounds without any hit were thinned out: in the full panel of roughly 83,000, 20% have a hit.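 Interpretation: 100, growth as untreated; towards 0, rising growth inhibition; 0, no net growth; 0 to -100, cell death. Compounds scoring below 10 were considered active.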 Values without a mark were called inactive. Activity calls are given as the source filed them.

This experiment has as its system HL-60(TB) leukemia. The experiment can be described thus: NCI-60 one-dose screen, 48 h (100 = growth as untreated, 0 = no growth, -100 = all killed). The note with it: 10 µM unless noted.
In the case of `Oc1ccc(N=Nc2ccc(N=Nc3ccccc3)cc2)cc1`, the growth was 7.35% (active).

For `CCN(CC)CCS(=O)(=O)CCNc1ccnc2cc(Cl)ccc12`, the growth is -22.5% (active).

Turning to `Cc1ccccc1-c1cc(Cc2ccccc2O)c(=O)[nH]n1`, the growth was 84.1%.

`O=C(Nc1ccccc1CNc1nc(Nc2ccc(OCCN3CCCC3)cc2)ncc1Cl)NC1CCCCC1`: the growth is 99.9%.

Turning to `COc1cc2c(c(O)c1Cl)C(=O)c1c(O)cc(C[C@H](C)O)cc1[C@H]2[C@H]1c2cc(C[C@H](C)O)cc(O)c2C(=O)c2c1cc(OC)c(Cl)c2O`, the growth was 1.89% (active).

Consider `CNc1nc2c(s1)C(c1cc(F)ccc1F)CC(=O)N2` (stereo not drawn), for which the growth is 46.7%.

Regarding `C=C[C@H]1CCC/C=C/[C@@H]2C[C@H](O)C[C@H]2[C@H](O)/C=C/C(=O)O1`, the growth was -0.65% (active).

With `COc1cc(/C=C2\CCC/C(=C\c3cc(CN4CCCCC4)c(O)c(OC)c3)C2=O)cc(CN2CCCCC2)c1O`, the growth is 92.7%.

Regarding `Cc1cc(=O)oc2cc(OC(=O)N3CCN(C)CC3)ccc12`, the growth was 106%.

Turning to `CC(C)COCC(CN(Cc1ccccc1)c1ccccc1)N1CCCC1` (stereo not drawn), the growth is 82.4%.

Consider `CCCCCCN(CCCCCC)CC(O)c1ccc2c3c(cccc13)CC2` (stereo not drawn), for which the growth is 64.6%.

On to `C#Cc1nc(Nc2cc(C)[nH]n2)c2ccccc2n1`, for which the growth was -38.8% (active).

As for `C=C(C)[C@@H]1CCC[C@]2(C(=O)O)CC[C@]3(C)[C@@H](CC[C@@H]4[C@@]5(C)C/C(=C/c6ccncc6)C(=O)C(C)(C)[C@@H]5CC[C@]43C)[C@@H]12`, the growth is -5.12% (active).
